Reference: the supplement of paper PMC10849652
Of roughly 7,900 targets only a part is listed; those with a hit were picked by preference. About 0.6% of all pairs of compound and target were hits. A number with no mark means an inactive call.

Experiments:
Experiment in all cases: log2 fold change, soluble protein after heating vs DMSO (PISA); higher = thermal stabilisation; K562 cells, 10 uM, 30 min; active = over 0.2 and 3.5 SD of the protein, either way, in both replicates (recomputed)
[1] = compound: CC[C@@H]1C(=O)N(C)c2cnc(Nc3ccc(C(=O)NC4CCN(C)CC4)cc3OC)nc2N1C1CCCC1
How it was run: (§1)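 Aliquots of K562 cells (2×10^6 cells/mL) treated with 10 μM compound for 30 min were heated for 3 min over 48°C-58°C. After pooling and extraction in PBS with 0.5% NP-40 at 4°C, soluble protein from a 21,000xg, 90 min spin was quantified by TMTpro 16plex LC-MS/MS with channel sums equalised. Thermal stability is expressed against control samples, from duplicates, as a log2 fold change.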

volasertib = compound: CC[C@@H]1C(=O)N(C)c2cnc(Nc3ccc(C(=O)N[C@H]4CC[C@H](N5CCN(CC6CC6)CC5)CC4)cc3OC)nc2N1C(C)C [volasertib]
How it was run: as §1

[2] = compound: CC[C@H](C)N1C=C(C2=C(C=C(C=C21)C3=CN=C(C=C3)N4CCNCC4)C(=O)NCC5=C(C=C(NC5=O)C)C)C
How it was run: as §1

epoxomicin = compound: CC[C@H](C)[C@@H](C(=O)N[C@@H]([C@@H](C)O)C(=O)N[C@@H](CC(C)C)C(=O)[C@]1(CO1)C)NC(=O)[C@H]([C@@H](C)CC)N(C)C(=O)C [epoxomicin]
How it was run: as §1

[3] = compound: CCn1c(C(=O)N(C2CC2)C2CC2)cc2c3c(ncn3C)c(Nc3cc(C)n(C)n3)nc21
How it was run: as §1

[4] = compound: CCn1cc(-c2ccnc3[nH]c(-c4cccc(CN(C)C)c4)cc23)c(-c2ccc(NC(=O)N(C)C)cc2)n1
How it was run: as §1

[5] = compound: CN(C)CC(=O)Nc1ccc2[nH]c(=O)c3ccccc3c2c1
How it was run: as §1

rosiglitazone = compound: CN(CCOC1=CC=C(C=C1)C[C@H]2C(=O)NC(=O)S2)C3=CC=CC=N3 (racemic) [rosiglitazone]
How it was run: as §1

[6] = compound: CN1C2=C(C3=C1C(=O)N(N=C3)CC4=CC(=CC=C4)N)SC(=C2)S(=O)C
How it was run: as §1

[7] = compound: CN1CCC(CNc2ccc3ncc(-c4cccc(OC(F)(F)F)c4)n3n2)CC1
How it was run: as §1

saracatinib = compound: CN1CCN(CCOc2cc(OC3CCOCC3)c3c(Nc4c(Cl)ccc5c4OCO5)ncnc3c2)CC1 [saracatinib]
How it was run: as §1

sotrastaurin = compound: CN1CCN(c2nc(C3=C(c4c[nH]c5ccccc45)C(=O)NC3=O)c3ccccc3n2)CC1 [sotrastaurin]
How it was run: as §1

alvocidib = compound: CN1CC[C@H](c2c(O)cc(O)c3c(=O)cc(-c4ccccc4Cl)oc23)[C@H](O)C1 [alvocidib]
How it was run: as §1

Tubastatin A = compound: CN1CCc2c(c3ccccc3n2Cc2ccc(C(=O)NO)cc2)C1 [Tubastatin A]
How it was run: as §1

[8] = compound: CNC(=O)C1=CC=CC=C1NC2=NC(=NC=C2Cl)NC3=C(C=C(C=C3)N4CCOCC4)OC
How it was run: as §1

defactinib = compound: CNC(=O)c1ccc(Nc2ncc(C(F)(F)F)c(NCc3nccnc3N(C)S(C)(=O)=O)n2)cc1 [defactinib]
How it was run: as §1

rucaparib = compound: CNCc1ccc(-c2[nH]c3cc(F)cc4c3c2CCNC4=O)cc1 [rucaparib]
How it was run: as §1

[9] = compound: CNc1nc(-c2ccc3c(N)n[nH]c3c2)cc(N2C[C@@H](C(=O)NC3CCCCC3)CC[C@H]2C)n1
How it was run: as §1

encorafenib = compound: COC(=O)N[C@@H](C)CNc1nccc(-c2cn(C(C)C)nc2-c2cc(Cl)cc(NS(C)(=O)=O)c2F)n1 [encorafenib]
How it was run: as §1

[10] = compound: COC(=O)[C@H](CCSC)NC(=O)C1=C(C=C(C=C1)NC[C@H](CS)N)C2=CC=CC=C2
How it was run: as §1

Target: MND1 (UniProt Q9BWT6)
UniProt Q9BWT6, sequence (Q9BWT6 whole entry, looked up): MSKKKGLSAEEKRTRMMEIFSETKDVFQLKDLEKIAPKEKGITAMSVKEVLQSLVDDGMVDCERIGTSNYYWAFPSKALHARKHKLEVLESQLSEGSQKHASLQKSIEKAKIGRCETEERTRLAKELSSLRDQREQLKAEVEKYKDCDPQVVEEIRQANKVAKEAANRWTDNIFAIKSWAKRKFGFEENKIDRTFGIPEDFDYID
- log2 fold change [1]: -0.081
- log2 fold change (volasertib): -0.175
- log2 fold change [2]: -0.036
- log2 fold change (epoxomicin): 0.049
- log2 fold change [3]: 0.045
- log2 fold change [4]: -0.076
- log2 fold change [5]: -0.015
- log2 fold change (rosiglitazone): -0.008
- log2 fold change [6]: 0.04
- log2 fold change [7]: -0.468 (active)
- log2 fold change (saracatinib): 0.006
- log2 fold change (sotrastaurin): 0.036
- log2 fold change (alvocidib): 0.011
- log2 fold change (Tubastatin A): -0.006
- log2 fold change [8]: -0.029
- log2 fold change (defactinib): -0.021
- log2 fold change (rucaparib): 0.05
- log2 fold change [9]: -0.059
- log2 fold change (encorafenib): -0.15
- log2 fold change [10]: 0.023

Target: NUDT6 (UniProt P53370)
UniProt P53370, sequence (P53370 whole entry, looked up): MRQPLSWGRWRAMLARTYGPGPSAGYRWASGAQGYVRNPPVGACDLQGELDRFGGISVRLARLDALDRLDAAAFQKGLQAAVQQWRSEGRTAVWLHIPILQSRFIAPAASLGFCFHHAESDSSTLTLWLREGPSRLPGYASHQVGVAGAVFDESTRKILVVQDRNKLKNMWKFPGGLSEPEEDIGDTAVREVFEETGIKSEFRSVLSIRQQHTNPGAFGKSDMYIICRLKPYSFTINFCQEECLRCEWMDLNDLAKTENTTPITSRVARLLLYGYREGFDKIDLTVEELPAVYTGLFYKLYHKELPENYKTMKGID
- log2 fold change [1]: 0.177
- log2 fold change (volasertib): 0.041
- log2 fold change [2]: -0.289
- log2 fold change (epoxomicin): 0.031
- log2 fold change [3]: 0.016
- log2 fold change [5]: -0.055
- log2 fold change [6]: -0.132
- log2 fold change (saracatinib): 0.063
- log2 fold change (alvocidib): 0.165
- log2 fold change (Tubastatin A): 0.098
- log2 fold change [8]: 0.014
- log2 fold change (defactinib): 0.066
- log2 fold change (rucaparib): -0.38
- log2 fold change [9]: -0.023
- log2 fold change (encorafenib): -0.024
- log2 fold change [10]: -0.087

Target: MSL1 (UniProt Q68DK7)
UniProt Q68DK7, sequence (Q68DK7 whole entry, looked up): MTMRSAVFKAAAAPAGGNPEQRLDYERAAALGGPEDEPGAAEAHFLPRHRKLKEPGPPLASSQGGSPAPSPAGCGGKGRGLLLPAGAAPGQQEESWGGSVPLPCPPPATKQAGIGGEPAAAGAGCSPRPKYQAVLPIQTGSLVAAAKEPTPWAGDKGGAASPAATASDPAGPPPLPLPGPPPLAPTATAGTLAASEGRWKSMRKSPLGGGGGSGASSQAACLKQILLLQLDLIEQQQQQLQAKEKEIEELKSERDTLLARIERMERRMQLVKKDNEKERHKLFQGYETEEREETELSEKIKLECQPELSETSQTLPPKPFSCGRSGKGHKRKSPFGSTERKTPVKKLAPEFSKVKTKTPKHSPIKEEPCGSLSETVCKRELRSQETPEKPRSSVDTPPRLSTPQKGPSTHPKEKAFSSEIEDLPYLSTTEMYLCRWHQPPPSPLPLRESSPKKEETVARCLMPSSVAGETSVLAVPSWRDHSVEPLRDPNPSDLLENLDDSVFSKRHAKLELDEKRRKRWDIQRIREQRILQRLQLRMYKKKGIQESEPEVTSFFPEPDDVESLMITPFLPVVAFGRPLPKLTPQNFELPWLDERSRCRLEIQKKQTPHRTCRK
- log2 fold change [1]: 0.077
- log2 fold change (volasertib): 0.002
- log2 fold change [2]: -0.19
- log2 fold change (epoxomicin): 0.007
- log2 fold change [3]: -0.161
- log2 fold change [4]: -0.26
- log2 fold change [5]: -0.087
- log2 fold change (rosiglitazone): 0.028
- log2 fold change [6]: 0.098
- log2 fold change [7]: -0.161
- log2 fold change (saracatinib): -0.026
- log2 fold change (sotrastaurin): 0.052
- log2 fold change [8]: -0.253
- log2 fold change (defactinib): -0.069
- log2 fold change (rucaparib): -0.042
- log2 fold change [9]: 0.04
- log2 fold change (encorafenib): -0.088
- log2 fold change [10]: -0.017

Target: OSBPL8 (UniProt Q9BZF1)
UniProt Q9BZF1, sequence (Q9BZF1 whole entry, looked up): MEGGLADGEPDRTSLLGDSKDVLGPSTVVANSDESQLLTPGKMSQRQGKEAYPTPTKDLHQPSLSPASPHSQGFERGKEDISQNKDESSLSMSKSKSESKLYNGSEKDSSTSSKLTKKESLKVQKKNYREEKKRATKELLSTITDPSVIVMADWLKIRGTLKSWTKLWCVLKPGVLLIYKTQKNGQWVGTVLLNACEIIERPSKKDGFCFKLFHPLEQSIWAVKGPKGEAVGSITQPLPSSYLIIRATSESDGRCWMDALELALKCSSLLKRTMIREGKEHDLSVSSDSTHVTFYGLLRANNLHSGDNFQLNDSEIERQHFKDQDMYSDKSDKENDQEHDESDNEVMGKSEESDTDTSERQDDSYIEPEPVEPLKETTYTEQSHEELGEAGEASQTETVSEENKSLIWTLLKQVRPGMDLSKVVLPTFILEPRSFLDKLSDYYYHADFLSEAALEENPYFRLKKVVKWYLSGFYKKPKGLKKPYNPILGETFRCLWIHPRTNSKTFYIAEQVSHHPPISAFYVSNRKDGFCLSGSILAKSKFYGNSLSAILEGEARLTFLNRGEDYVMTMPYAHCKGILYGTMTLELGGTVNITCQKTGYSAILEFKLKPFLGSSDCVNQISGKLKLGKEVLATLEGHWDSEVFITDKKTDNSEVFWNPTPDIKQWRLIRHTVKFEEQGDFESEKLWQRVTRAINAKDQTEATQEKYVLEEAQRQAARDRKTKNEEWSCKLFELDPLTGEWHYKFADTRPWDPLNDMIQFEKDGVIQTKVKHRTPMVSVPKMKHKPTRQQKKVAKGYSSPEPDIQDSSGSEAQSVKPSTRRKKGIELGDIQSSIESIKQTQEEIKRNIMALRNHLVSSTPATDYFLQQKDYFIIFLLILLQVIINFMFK
- log2 fold change [1]: -0.068
- log2 fold change (volasertib): -0.026
- log2 fold change [2]: 0.062
- log2 fold change (epoxomicin): -0.118
- log2 fold change [3]: 0.271
- log2 fold change [4]: 0.061
- log2 fold change [5]: 0.055
- log2 fold change (rosiglitazone): 0.031
- log2 fold change [6]: 0.09
- log2 fold change [7]: -0.114
- log2 fold change (saracatinib): -0.175
- log2 fold change (sotrastaurin): -0.054
- log2 fold change (alvocidib): -0.011
- log2 fold change (Tubastatin A): 0.078
- log2 fold change [8]: 0.11
- log2 fold change (defactinib): 0.025
- log2 fold change (rucaparib): 0.232
- log2 fold change [9]: 0.488 (active)
- log2 fold change (encorafenib): 0.167
- log2 fold change [10]: -0.078
